# Data as given in the supplement of paper PMC6555819.
# How the values were obtained:
# Test in all cases: PBM binding z-score (relative to random genomic background probes); higher = stronger binding; sequences stand for … in GC…GCGATTGACAGCGTAGAATGAAGG
# [1] = test system: FXR:RXRa (NR concentration 270 nM, RXRa partner concentration 90 nM)
# Method in brief: (§1)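 Regression normalization was applied to scanned fluorescence from custom Agilent 4×180K protein-binding microarrays. Before scanning, arrays were incubated 1 h with ligand-free nuclear receptor dimers, and binding was detected with antibodies against each partner (one per run). Binding z-scores use the random background probes as reference.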
# [2] = test system: LXRa:RXRa (NR concentration 270 nM, RXRa partner concentration 90 nM)
# Method in brief: as §1
# [3] = test system: LXRa homodimer (NR concentration 270 nM)
# Method in brief: as §1
# [4] = test system: LXRb:RXRa (NR concentration 270 nM, RXRa partner concentration 90 nM)
# Method in brief: as §1
# [5] = test system: LXRb homodimer (NR concentration 270 nM)
# Method in brief: as §1
# [6] = test system: PPARa:RXRa (NR concentration 270 nM, RXRa partner concentration 90 nM)
# Method in brief: as §1
# [7] = test system: PPARg:RXRa (NR concentration 180 nM, RXRa partner concentration 90 nM)
# Method in brief: as §1
# [8] = test system: PPARg:RXRa 270nM:90nM, anti-RXR (NR concentration 270 nM, RXRa partner concentration 90 nM)
# Method in brief: as §1
# [9] = test system: PPARg:RXRa 30nM:10nM, anti-RXR (NR concentration 30 nM, RXRa partner concentration 10 nM)
# Method in brief: as §1
# [10] = test system: PPARg:RXRa 90nM:30nM, anti-RXR (NR concentration 90 nM, RXRa partner concentration 30 nM)
# Method in brief: as §1
# [11] = test system: PPARg:RXRa DBDmut IVT, anti-RXR (DBD mutation: RXRa K156A/R161A, NR concentration 270 nM, RXRa partner concentration 90 nM)
# Method in brief: as §1
# [12] = test system: PPARg:RXRa IVT, anti-PPARg (NR concentration 270 nM, RXRa partner concentration 90 nM)
# Method in brief: as §1
# [13] = test system: PPARg DBDmut:RXRa IVT, anti-PPARg (DBD mutation: PPARg1 K132A/R137A, NR concentration 270 nM, RXRa partner concentration 90 nM)
# Method in brief: as §1
# [14] = test system: PPARg DBDmut IVT, anti-PPARg (DBD mutation: PPARg1 K132A/R137A, NR concentration 270 nM)
# Method in brief: as §1
# [15] = test system: PPARg homodimer (NR concentration 180 nM)
# Method in brief: as §1
# [16] = test system: PXR:RXRa (NR concentration 270 nM, RXRa partner concentration 90 nM)
# Method in brief: as §1
# [17] = test system: PXR homodimer (NR concentration 270 nM)
# Method in brief: as §1
# [18] = test system: RARa:RXR (NR concentration 270 nM, RXRa partner concentration 90 nM)
# Method in brief: as §1
# [19] = test system: RARa homodimer (NR concentration 270 nM)
# Method in brief: as §1
# [20] = test system: RARb:RXRa (NR concentration 270 nM, RXRa partner concentration 90 nM)
# Method in brief: as §1
Sequence,PBM binding z-score [1],PBM binding z-score [2],PBM binding z-score [3],PBM binding z-score [4],PBM binding z-score [5],PBM binding z-score [6],PBM binding z-score [7],PBM binding z-score [8],PBM binding z-score [9],PBM binding z-score [10],PBM binding z-score [11],PBM binding z-score [12],PBM binding z-score [13],PBM binding z-score [14],PBM binding z-score [15],PBM binding z-score [16],PBM binding z-score [17],PBM binding z-score [18],PBM binding z-score [19],PBM binding z-score [20]
CCTTACGCGTCACGAGGTTATAGCACGACGAGCG,0.529,0.868,0.107,0.95,0.329,1.44,1.08,0.331,-0.172,-0.00609,0.147,0.154,0.124,0.548,1.05,1.03,0.532,1.15,0.761,0.811
TCATATAGATAAACAGGTGAAAGTCCGTAAGTTA,1.22,1.04,0.611,1.09,0.473,1.69,1.41,2.83,4.51,3.77,2.87,1.36,0.902,1.03,1.33,1.07,0.573,1.37,1.53,0.536
ATACCAAGGTGATCGTGAGGTCGATGATACTAAC,1.46,0.961,0.482,0.993,-0.149,1.34,0.934,0.585,0.169,0.24,0.508,1.52,0.609,0.528,0.828,1.91,0.391,1.9,0.262,1.55
CGTCCAAGGTCAAGGTCAGGGAAAGAGACTCGAA,7.19,5.97,1.22,4.87,0.963,6.11,6.41,7.28,3.93,5.91,4.11,5.09,0.821,-0.224,4.18,5.28,1.82,5.45,2.88,5.72
TAGCCTAGGTCAGATCGGGCCAGTAAACGCTATA,2.02,1.16,-0.524,0.637,-0.2,1.5,0.341,0.516,-0.817,-0.377,0.412,1.24,-0.563,-0.294,-0.374,1.12,-0.666,0.814,-1.71,2.85
AGTCAAAGTTCAGGGCGAGGTAACGTAAAGCACG,4.49,4.03,1.39,2.27,0.321,3.75,5.2,5.24,1.76,4.08,0.0616,2.24,-0.0376,0.418,2.91,3.19,1.1,2.93,1.23,4.49
AGTCAAAGTTCAGCTAGGTAACGTAAGATATGCT,3.9,3.86,1.68,1.91,0.177,3.34,4.61,4.73,2.11,4.07,0.153,2.1,0.968,0.836,1.67,3.01,1.8,2.29,1.19,4.37
ATCTCTAGGTAACAAGTTCCGTGAAAGAGAGGAC,0.25,-0.0278,0.209,0.0127,0.506,0.431,0.903,1.28,0.68,1.07,3.05,2.66,0.253,1.32,0.831,-0.111,0.636,0.015,0.906,0.274
AATACAGGGACACTAGGCCAGAGTAGGTACGAAT,-0.211,-0.375,-0.0605,-0.483,-0.0261,-0.00279,0.846,0.394,0.113,0.294,0.603,1.52,0.579,0.0521,-0.62,-0.635,0.0323,-0.555,-0.036,0.688
GCTGCTAGGTCAACTGATGGGCAGCTAAAGCTCG,3.7,2.69,-0.419,1.48,-0.413,3.25,2.39,3.09,0.29,1.62,4.79,4,-0.683,-0.478,0.434,1.1,-0.949,1.93,-0.663,4.1
TCATATAGGTAAAGGTGAAATTCGAACGATATGA,0.843,1.08,-0.192,1.14,0.15,3.13,4.11,4.26,4.22,4.3,3.77,3.94,1.35,1.08,0.745,0.895,0.378,1.54,0.597,1.77
ACTATTAGTTGACTTAAGGCAACCGATACGACGC,0.413,0.299,0.175,0.537,1.03,0.139,0.967,0.607,0.511,0.394,0.219,0.392,0.915,1.11,0.0202,0.21,-0.0343,1.43,0.466,0.296
ATATGTAGGTTACATCCGGGTCATTCACGCTATG,2.44,4.66,1.9,3.31,1.26,4.8,6.27,5.48,2.76,4.79,7.63,7.57,6.55,5.07,5.81,4.01,1.48,4.11,1.52,2.41
CGTCCAAGGTCAGAGAGATCAGTGAATGCCGAGT,4.93,2.88,0.0283,2.25,0.0679,3.73,2.1,2.59,0.164,1.22,2.6,2.11,0.0329,-0.28,1.89,2.74,0.829,3.01,-0.15,4.62
CCTTACGGGGCACGAGGTTATAGCACGACGAGCG,0.567,0.879,-0.304,0.509,-0.823,2.26,2.22,2.19,0.265,1.49,1.87,2.38,0.9,-1.3,0.427,0.836,-0.487,1.6,-0.309,1.9
CCTACTGCGCCAAAGGTCATTGATTCCAATGCTC,5.29,5.64,5.34,5.07,1.91,5.47,6.88,7.67,6.56,7.79,1.68,3.77,5.21,1.61,3.34,5.66,2.58,5.78,2.4,4.61
GCTGCTAGGTCAGGTTGGTCAGTTAACGGGTACG,1.25,0.792,0.267,0.719,0.0842,1.6,0.425,0.836,-0.54,-0.0172,2.8,2.15,-1,-0.445,0.781,0.391,0.149,0.719,-0.401,3.21
GGAACGAGGGCAAATTGATAGCAGAGTTTGATGG,0.902,0.348,-0.101,0.452,-0.144,1.73,1.16,0.944,0.134,0.629,3.46,2.68,0.618,-0.23,0.358,0.625,0.703,0.402,-0.436,2.23
ATCTCTGGGTAAAAGTTCAGTGAATCCCGAGGAT,0.844,1.38,1.37,1.04,1.4,4.12,7.38,7.77,6.93,9.04,1.87,3.69,1.17,1.44,1.47,2.03,1.5,1.97,0.896,2.59
TAGCCTAGGTCATTGGCCAGTATACCACGCGAAC,4.93,3.34,0.738,2.61,0.254,3.41,2.4,2.49,0.453,1.44,1.38,2.72,0.244,-0.771,1.49,1.56,-0.368,2.16,-0.259,3.57
ATCTCTAGGTAAAACTCAGTTCAGTGAAGAACGC,0.591,0.776,0.947,0.542,1.02,0.518,0.101,0.473,0.403,0.618,2.63,1.95,0.847,0.779,1.22,1.7,1.99,0.609,1.49,0.514
GCTGCTAGCTCAGGTTGGTCAGCTAACGGGTACG,-0.68,-0.822,-0.914,-0.935,-1.25,-1.08,-0.612,-0.997,-1.04,-0.839,-0.142,-0.678,-1.21,-1.62,-1.31,-0.81,-0.881,-0.76,-2.27,-0.463
CCGAGTAGGTTATGGGACATTCAGGCAACGGTGA,0.111,0.356,0.00939,0.277,0.141,0.923,1.53,2.35,0.542,1.74,3.53,2.6,-0.291,-0.241,1.11,-0.0515,0.264,0.315,0.595,0.813
ATCTCTAGCTAAGACTCAGTTCAGTGAAGAACGC,0.167,0.272,0.317,-0.057,0.629,-0.233,-0.0864,-0.493,-0.13,-0.144,-0.0797,0.0403,0.405,0.581,0.595,0.728,1.14,0.508,0.699,0.0718
ATATGTAGGTAAAGGGTCATTCAGGTTGGTTCGC,4.11,4.04,2.46,3.97,1.17,6.53,11.1,9.65,9.28,10.5,7.14,7.26,2.33,1.19,3.33,5.22,2.87,5.04,2.48,3.53
TATACAGGGCCAAAGGCCAGAGTACGAATGTCGA,0.18,0.14,-0.21,-0.197,0.431,1.38,4.12,4.61,2.62,4.32,-0.282,1.6,0.275,-0.0589,0.362,-0.0978,-0.0965,0.479,-0.305,1.53
AGAATGAGGTTATACGTAGCTCAGGGAAGAAAGT,1.61,1.23,-0.204,1.05,-0.347,2.86,1.46,1.95,0.439,1.23,3.72,1.8,0.808,0.83,0.431,0.653,0.0212,1.15,0.35,1.11
TCGAGTAGGTTAGTCGGGGCATGCAGCCAACATA,-0.0547,0.104,-0.427,0.0747,-0.894,0.523,0.2,0.809,0.702,0.884,2.41,2.26,0.028,-1.65,-0.293,-0.00662,-0.418,0.207,-0.677,0.512
